# Assay results: the OligoGym collection
# Biological target: GRIA1
# Assay: pooled miR-30 sensor sort-seq; sequence = guide strand
# Conditions: shRNA
# Also: reference of the scale not given here.
row,Sequence,sensor-assay potency score (higher = more potent)
1,TTGTCTTGTCCTTACTTCCGGA,-0.41
2,TCCATCACTGACAATCTCCAGA,-1.21
3,TATCGTACCACCATTTGCTTTT,-0.245
4,TTGACTGCTGTCACCTGCCAGT,-0.603
5,TTTCTGTCTGCTTCGCTAGGTC,-0.0532
6,TTATCGTACCACCATTTGCTTT,-1.73
7,TTTGTTTAAGTCAATGTCCATG,-1.06
8,TAAACCTTCAAATCGCACCTGC,0.232
9,TTCTCTAGCTTTATAATCTGGC,-0.406
10,TTTCTCATTAAACTGCACGTTT,-0.314
11,AAATCTATAACTTCTTCCCGGA,0.0312
12,TATAACTTCTTCCCGGACCAAA,-1.38

# Biological target: GRIK2
# Assay: as above
# Conditions: shRNA
row,Sequence,sensor-assay potency score (higher = more potent)
1,TCGAACATAGGTAATAGCCAGT,-0.567
2,TTGTCCATTGGCATCATCCTGG,-0.234
3,TTCTTCATTACTTTTGACCAGC,-0.437
4,TTTATGTCGATTACACTGCAAG,-0.937
5,TTTGTTTAGCTAAATCATCAGC,-0.527
6,TACACTGCAAGGAACTGACTGT,0.034
7,TACTGCTCCATATTCTATCTTG,-0.199
8,TTGACCAGCACTGACTGCCTTC,-0.29
9,TTAATTAGACTCATAAAGCGGG,0.186
10,TTGAGTCGAAGATTATACCTTG,0.358
11,TAGAGCAGCATCAGTCGTCATA,-0.889
12,TTTGTTGTCTGACACCTGGTGC,0.0104

# Biological target: GRIPAP1
# Assay: as above
# Conditions: shRNA
row,Sequence,sensor-assay potency score (higher = more potent)
1,TTGCTGGTTCTCTTGCTCCAGC,-0.982
2,TTCCATTGCTAGCTCATCCAGC,-0.174
3,TATTTCTTGAAGTTGTTCCAGC,-0.115
4,TTCTTTTTCAGTTTCTCGGAGA,-0.31
5,TTTGTGATCAGCTTCCTTCCGT,0.395
6,TTCCTGTGCATCTGCACTCTGG,-1.21
7,TTTGCTGAACTCCTTATCCAAG,-1.41
8,TTCTTGAAGTTGTTCCAGCAGT,-0.658
9,TTCCTTGCTGAACTCGGCCATT,-1.52
10,TTTCTTTTTCAGTTTCTCGGAG,-0.138
11,TTGAAGTTCTTCCACTGTCTGC,-0.043
12,TTGTGATCAGCTTCCTTCCGTT,-0.347

# Biological target: GRK1
# Assay: as above
# Conditions: shRNA
row,Sequence,sensor-assay potency score (higher = more potent)
1,TAGTCCTCGATGTCTTTCCAGA,-1.36
2,TTGCCGGTCGCCTTCATCTGGC,-1.21
3,TTGTTCTCCACCTTCTCTCCAC,-0.0458
